Assay outcomes: PubChem, National Center for Advancing Translational Sciences (NCATS)
Hits are enriched below; roughly 10% of the tested compounds scored in any of these assays.
3T3 cytotox – Cytotoxic Profiling in NIH 3T3 Cell Line of Diverse Libraries Using Quantitative High-Throughput Screening. 4.3% of 94,000 active. NIH 3T3 viability, CellTiter-Glo ATP luminescence, 48-72 h. Potency, µM (doses to about 96.7 µM), without a hit: at the highest dose activity change, negative = cytotoxicity, hits mostly inhibitors. AID 1345082, 2018; further: nearly all actives have a fitted effect of over 55% in size
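First NIH 3T3 cells are plated at 400 cells/well; next compound is pinned in; then plates incubate 48 or 72 hr at 37 °C; finally CellTiter-Glo is added and luminescence read after 10 min.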
GPT2 inhibitor – Primary qHTS assay for inhibitors of Glutamate pyruvate transaminase 2 (GPT2). 0.25% of 100,000 active. Potency, µM (doses to about 57.7 µM), for inactives: at the top dose activity change, negative = inhibition, actives largely listed as inhibitors. Recombinant GPT2, coupled pyruvate oxidase/HRP Amplex Red fluorescence; further: nearly all actives have a fitted effect of over 60% in size
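GPT2 10ng/uL, a-KG 250uM, L-Ala 2mM, HEPES pH7.5 + 0.0001% Tween; 30 min RT. Then Amplex mix (PO/HRP/ThPP), 30 min RT dark, fluorescence. AOA 50uM used as positive control.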
FLuc inh – Firefly luciferase inhibition profiling of diverse chemical library using quantitative high-throughput screening | Luciferin 4-monooxygenase (Photinus pyralis), P08659 | purified P. pyralis luciferase, luminescence, biochemical | Potency, µM (series often up to 115 µM), actives largely listed as inhibitors | 2.5% of 76,000 active | AID 1347043, 2019; further: nearly all actives have a fitted effect of over 65% in size
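Purified P. pyralis luciferase (10nM final) in 50mM Tris acetate pH 7.5, 10mM Mg acetate, 0.01% Tween-20, 0.05% BSA with 10uM D-luciferin and 10uM ATP. Compounds titrated qHTS. Luminescence imaged on CCD.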
HEK293 tox – Cytotoxic Profiling in HEK 293 Cell Line of Diverse Libraries Using Quantitative High-Throughput Screening; HEK 293 viability, ATP luminescence (CellTiter-Glo), 48-72 h; Potency, µM (titrated, usually from 115 µM), without a hit: top-dose activity change, negative = cytotoxicity, most hits filed as inhibitors; 6.6% of 94,000 active; AID 1345083, 2018; further: nearly all actives have a fitted effect of over 60% in size
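CellTiter-Glo luminescence (cellular ATP) was read after 48 or 72 hr of compound exposure at 37 degree Celsius. Cells were HEK 293 plated at 250 cells/well.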
NPR1 antag – Natriuretic polypeptide receptor (hNpr1) antagonism - Primary qHTS; Atrial natriuretic peptide receptor 1 (Homo sapiens), P16066; HEK293 hNpr1 GloSensor cGMP, ANP-stimulated luminescence; Potency, µM (series often up to 46.3 µM), without a hit: at the top dose activity change, negative = inhibition, actives largely listed as inhibitors; 1.6% of 76,000 active; AID 1347048, 2019; calls by dose curve; further: nearly all actives have a fitted effect of over 60% in size
Target sequence (P16066 whole entry, looked up): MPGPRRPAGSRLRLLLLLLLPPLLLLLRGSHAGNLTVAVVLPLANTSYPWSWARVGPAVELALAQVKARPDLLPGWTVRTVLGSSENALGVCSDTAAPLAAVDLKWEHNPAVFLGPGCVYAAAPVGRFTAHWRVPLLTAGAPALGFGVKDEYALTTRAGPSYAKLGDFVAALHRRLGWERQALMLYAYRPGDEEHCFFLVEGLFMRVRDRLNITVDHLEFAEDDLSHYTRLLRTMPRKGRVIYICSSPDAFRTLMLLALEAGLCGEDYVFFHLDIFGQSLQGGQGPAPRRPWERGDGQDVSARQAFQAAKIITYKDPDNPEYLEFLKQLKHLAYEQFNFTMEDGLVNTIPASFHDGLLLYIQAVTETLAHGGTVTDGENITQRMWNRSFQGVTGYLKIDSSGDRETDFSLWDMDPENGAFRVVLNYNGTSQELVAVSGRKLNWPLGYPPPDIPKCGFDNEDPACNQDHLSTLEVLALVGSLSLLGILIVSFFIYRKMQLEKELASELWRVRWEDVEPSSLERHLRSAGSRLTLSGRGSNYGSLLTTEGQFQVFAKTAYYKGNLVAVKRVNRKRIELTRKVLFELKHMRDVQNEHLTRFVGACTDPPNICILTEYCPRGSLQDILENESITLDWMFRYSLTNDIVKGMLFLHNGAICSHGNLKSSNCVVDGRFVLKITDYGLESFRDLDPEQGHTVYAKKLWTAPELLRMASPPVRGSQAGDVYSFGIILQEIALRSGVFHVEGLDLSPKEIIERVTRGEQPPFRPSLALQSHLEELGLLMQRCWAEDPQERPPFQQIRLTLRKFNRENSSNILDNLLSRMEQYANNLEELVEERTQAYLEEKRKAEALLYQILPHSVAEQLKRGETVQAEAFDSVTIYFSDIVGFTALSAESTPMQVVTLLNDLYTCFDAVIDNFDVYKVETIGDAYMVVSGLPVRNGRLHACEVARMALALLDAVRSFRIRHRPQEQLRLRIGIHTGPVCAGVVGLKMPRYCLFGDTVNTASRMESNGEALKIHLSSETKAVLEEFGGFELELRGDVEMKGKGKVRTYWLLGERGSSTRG
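HEK293 cells stably expressing human Npr1 and cGMP GloSensor pGS-40F, loaded 2 h with 2% GloSensor reagent, given compound 30 min at room temperature. Luminescence read before and 20 min after 0.1 nM hNppA.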
* marks the source's active call; other numbers are inactive results; i = inactive; ? = inconclusive; . = not tested or not shown; ! = not active in a repeat; [ ] = dose if it differs, or a comment. Unless noted, the call rests on the fitted dose curve; in most records, active means well fitted curve in the direction sought with a large enough effect; inconclusive means small, poorly fitted or top-dose-only effect, or another doubt; inactive means no such curve, though single readings can be large; an effect the other way counts as inactive or inconclusive. On the % scale 0 is the no-effect control and ±100 the full control effect; potency means the concentration at half of the fitted maximal effect.

SMILES	3T3 cytotox	GPT2 inhibitor	FLuc inh	HEK293 tox	NPR1 antag
Cn1ccnc1CN1CCN(c2nccc(-c3ccccn3)n2)CC1	-4%	2%	i	4%	6%
O=C(Nc1ccccc1)NC1CCN(Cc2cccc(-c3cccs3)c2)CC1	14µM*	i	.	20µM*!	.
COc1ccc(-c2cccc(CN3CCCC(C)(NC(C)=O)C3)c2)cc1OC (stereo not given)	?	-9%[88.5 µM]	i	?	1%[70.6 µM]
CN1CCN(C(=O)c2ccc3nnc(-c4cccnc4)n3c2)CC1	-15%[138 µM]	1%[88.5 µM]	.	-10%[172 µM]	.
CC1=C[C@@H](CN2CCN(c3ccc(F)cc3)CC2)[C@H](C(C)C)C[C@H]1Cc1nnc(-c2cncn2C)o1	?	i	i	22µM*	-2%
O=c1cc(N2CCOCC2)oc2c(-c3cccnc3)nccc12	79µM*	-4%[88.5 µM]	i	-9%[172 µM]	6%[70.6 µM]
CCC(CC)C(=O)NC[C@@H]1C=C(C)[C@H](Cc2nc3c(C)cccc3[nH]2)C[C@H]1C(C)C	?	i	i	45µM*	-14%[70.6 µM]
Cn1ncc2c(C(=O)NCc3ccc(F)cc3)cc(-c3ccsc3)nc21	?	i	.	?	.
O=C(NCCCc1ccccc1)c1n[nH]c2c1CN(C(=O)c1ccccc1Cl)CC2	?	i	?	?	0%
Cc1ccc(-c2cn3c(n2)CO[C@@H](CNC(=O)c2ccc(Cl)cc2)C3)cc1	?	-8%[88.5 µM]	40µM*	?	?
COc1ccccc1C(=O)N1CCCn2nc(C)c(-c3ccccc3-c3ccccc3)c21	?	i	i	89µM*	-1%[70.6 µM]
O=C(Nc1ccc(Cl)cc1Cl)c1ccc2ccnn2c1	-21%[138 µM]	2%[88.5 µM]	2.8µM*	?	-5%[70.6 µM]
O=c1[nH]c(C2CCCN(Cc3ccccc3C(F)(F)F)C2)nn1-c1ccc(Cl)cc1 (stereo not given)	?	i	i	?	0%
COc1cccc(N2CC(C(=O)NCCc3ccc(Cl)cc3)NC2=O)c1 (stereo not given)	?	i	i	-24%	10%
COc1ccc(/C=C/CN2CCC(CCC(=O)Nc3ccccc3Cl)CC2)cc1	79µM*	-9%	i	?	1%
COc1ccc(-c2ccnc(N[C@H]3CO[C@H]4[C@@H]3OC[C@@H]4NS(=O)(=O)c3ccc(NC(C)=O)cc3)n2)cc1	?	0%	i	40µM*	?
Cc1ccc(C(=O)N2CCC3(CC2)CCN(Cc2cccs2)c2ccccc2O3)cc1	?	-16%	i	?	2%
CC(=O)N1CCCN(c2nccc(Nc3ccc(C)cc3)n2)C1	?	i	.	?	.
OCc1ccc(CN2C[C@H](O)C[C@H]2c2nc(-c3ccccc3)no2)o1	-14%[174 µM]	i	45µM*	-8%[172 µM]	4%[70.6 µM]
COc1cccc(-c2ccc(CN3CCCC(NC(=O)c4cccnc4)C3)cc2)c1 (stereo not given)	?	.	.	28µM*	.
O=C(Cc1cccc(F)c1)N1CCOCC12CCN(Cc1ccccc1)CC2	100µM*	-12%[88.5 µM]	i	?	-1%[70.6 µM]
CCCCNC(=O)c1cccc2c1CCN2S(=O)(=O)c1ccc(C)cc1	?	1%	i	18µM*	?
O=C(NC1CC1)c1ccc2nnc(-c3ccc(OC(F)(F)F)cc3)n2c1	-18%	i	.	i	.
CC(C)CCN1CCn2c(nn(-c3cccc(Cl)c3)c2=O)C1	?	-11%	.	?	.
COc1cccc(C(=O)N2CCC(C(=O)N3CCC(N4Cc5ccccc5C4=O)CC3)CC2)c1	-14%	-10%	.	?	.
SMILES	3T3 cytotox	GPT2 inhibitor	FLuc inh	HEK293 tox	NPR1 antag
Cc1cccc(-c2cnc3n[nH]c(-c4ccccc4)c3n2)c1	?	-7%[88.5 µM]	i	71µM*	-12%[70.6 µM]
CC1=C[C@@H](CNC(=O)Nc2cccc(C#N)c2)[C@H](C(C)C)C[C@H]1CC(=O)NCc1ccccn1	?	-7%	i	?	-20%
CC(C)CNC(=O)c1cc(C(C)(C)C)nc2c1cnn2C	?	i	.	?	.
Cc1ccccc1N(C)C1CN(Cc2ccc(F)cc2)C1	-23%[138 µM]	-12%[88.5 µM]	.	?	.
O=C(/C=C\n1cnc(-c2cc(C(F)(F)F)cc(C(F)(F)F)c2)n1)N1CC(F)(F)C1	.	i	.	.	.
O=C(Cc1cccs1)N1[C@@H](c2ccccc2)[C@@H](CO)C[C@]12CCCCNC2=O	-15%	.	.	?	.
O=C(Nc1nccs1)c1ccc2c(c1)OCCN(C1CCC1)C2	?	0%[88.5 µM]	22µM*	?	-3%[70.6 µM]
O=C(NCCc1ccc(Cl)cc1)C1CN(c2cccc(Cl)c2)C(=O)N1 (stereo not given)	35µM*!	i	i	?	8%
COc1ccc(-n2c(=O)c(C(=O)NC3CCCCC3)nc3cccnc32)cc1	-16%	i	.	-8%	.
CN(Cc1cc(C[C@@H]2C[C@H](NC(=O)COc3ccccc3)C2(C)C)no1)c1ccccc1	?	-9%[88.5 µM]	i	?	?
CCNC(=O)N1CCCC(Cc2ncc(C)n2C(C)C)C1 (stereo not given)	-15%	-10%	i	i	2%
Fc1ccc(-c2cnc3n2C[C@H](CN(Cc2ccccc2)Cc2ccccc2)OC3)cc1	28µM*	1%[88.5 µM]	i	35µM*	-20%[70.6 µM]
O=S(=O)(Cc1ccccc1)N[C@H]1CO[C@H]2[C@@H]1OC[C@@H]2Nc1nccc(-c2cccc(F)c2)n1	?	-8%	i	32µM*	?
CCCN(C)c1nccnc1OC1CCN(C(=O)c2ccc(OC)nc2OC)C1 (stereo not given)	-8%	1%	22µM*	?	-21%
CCCCn1c(=O)c(C(=O)N2CCN(C(=O)c3ccc(OC)cc3)CC2)nc2cccnc21	?	4%	.	-20%	.
Cc1nn(-c2ccccc2)c2c1C(C1CC1)N(CC1CN(C(=O)N(C)C)C1)C2=O (stereo not given)	?	.	.	45µM*	.
COc1ccc(Nc2ccnc(N3CCN(C(=O)c4ccc(C(F)(F)F)cc4)CC3)n2)cc1	?	0%	.	35µM*	.
Cc1ccc(C2Cn3nnc(C(=O)N4CCC(C(=O)NCc5cccc(Cl)c5)CC4)c3CO2)cc1 (stereo not given)	-22%	i	22µM*	-16%	-7%
CN(Cc1ccccc1)C(=O)Cc1ccc(N(Cc2cccc(F)c2)C(=O)c2ccco2)cc1	35µM*	1%	i	?	-20%
CCC1Oc2ccc(NC(=O)c3ccc(C#N)cc3)cc2CN(Cc2ccccc2F)C1=O (stereo not given)	?	i	i	45µM*	-20%
CC(C)C[C@@H]1N[C@H](C(=O)NCC2CC2)Cc2cn(Cc3nccn3C)c3cccc1c23	63µM*	-4%[88.5 µM]	i	35µM*	-3%[70.6 µM]
